Measured values from PubChem BioAssay (Tox21).
Several values for one entry are separate records, joined by “and”; a condition that tells them apart may be missing. Equal values may be shown once. Values without a mark were called inactive. Inconclusive results are not listed. A call without a number means that no potency is given here. Activity calls are given as the source filed them. Unless noted, calls come from the whole dose curve; as a rule, active = well fitted curve in the direction sought with a large enough effect in the repeat runs; inconclusive = weak or mixed curves; inactive = no such curve, though single readings can be large; an effect the other way counts as inactive or inconclusive.

Assays:
[1] = qHTS assay for small molecule agonists of the p53 signaling pathway (AID 651631; calls by dose curve; note: nearly all actives have a fitted effect of over 15% in size; note: potency is the fitted concentration of half-maximal effect)
Summary of the method: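 We treat p53RE-bla HCT-116 cells with compounds for 16 h at 37 °C, add LiveBLAzer B/G FRET substrate for 2 h at room temperature, and measure fluorescence intensity.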

[2] = qHTS assay for small molecules that induce genotoxicity in human embryonic kidney cells expressing luciferase-tagged ATAD5 (AID 651632); note: nearly all actives have a fitted effect of over 15% in size
Summary of the method: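 Quantitative HTS in HEK293T expressing luciferase-tagged ATAD5, whose levels rise upon DNA damage. Exposure ran 16 hr at 37C and 5% CO2, with luminescence read 30 min after Amplite addition at room temperature.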

[3] = qHTS assay for small molecule agonists of the p53 signaling pathway - cell viability (AID 651633; calls by dose curve;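 note: p53RE-bla HCT reporter cells with a stable beta-lactamase p53 reporter; series mostly up to about 83 µM; nearly all actives have a fitted effect of over 30% in size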)
Summary of the method: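 Viability counter-read: CellTiter-Glo luminescence (30 min, room temperature) in the same p53RE-bla plates. These plates had been exposed to compounds for 16 h at 37 C.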

[4] = qHTS assay for small molecules that induce genotoxicity in human embryonic kidney cells expressing luciferase-tagged ATAD5 - cell viability (AID 651634; calls by dose curve; note: nearly all actives have a fitted effect of over 25% in size)
Summary of the method: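 After 15.5 hr incubation with compound at 37C, 5% CO2, HEK293T ATAD5-luciferase cells received CellTiter-Fluor reagent; fluorescence intensity was quantified following 30 min at 37C.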

[5] = qHTS assay for small molecule disruptors of the mitochondrial membrane potential - cell viability (AID 720634; calls by dose curve; note: nearly all actives have a fitted effect of over 20% in size; note: potency is the fitted concentration of half-maximal effect)
Summary of the method: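 ATP-based luminescent viability readout (CellTiter-Glo, 30 min, room temperature) in HepG2 cells multiplexed with the m-MPI membrane potential dye; compound exposure lasted 1 hr at 37 C.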

[6] = qHTS assay to test for compound auto fluorescence at 590 nm (red) in HepG2 cells (AID 720674)
Summary of the method: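 1 hr compound incubation on HepG2 cells, 37 C, 5% CO2; plate read ex 540 nm / em 590 nm; intensities reported as Rose Bengal sodium equivalents.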

[7] = qHTS assay to test for compound auto fluorescence at 535 nm (green) in HepG2 cells (AID 720675)
[8] = qHTS assay to test for compound auto fluorescence at 460 nm (blue) in HEK293 cells (AID 720678)
Summary of the method: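 HEK293 cells (2,000 per well, medium with 10% dialyzed FBS) attached for 4-5 hr at 37C, then received compound and stood overnight at 37C, 5% CO2. Blue fluorescence was read at Ex/Em 405/460 nm and expressed relative to triamterene.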

[9] = qHTS assay to test for compound auto fluorescence at 590 nm (red) in HEK293 cells (AID 720679)
Summary of the method: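 HEK293 cells (2,000/well, medium with 10% dialyzed FBS) attached for 4-5 hr at 37C, received 23 nL compound and were incubated overnight at 37C, 5% CO2. Red fluorescence was then read at 540/590nm Ex/Em, referenced to Rose Bengal sodium.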

[10] = qHTS assay for small molecule disruptors of the mitochondrial membrane potential (AID 720635); note: potency is the fitted concentration of half-maximal effect
Summary of the method: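 Mitochondrial membrane potential tracked with Mito-MPS dye, red aggregates (ex 540/em 590 nm) against green monomers (ex 490/em 535 nm). Compound treatment 1 hr at 37C, dye 30 min in HepG2.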

Compound	Potency [1]	Potency [2]	Potency [3]	Potency [4]	Potency [5]	outcome [6]	outcome [7]	outcome [8]	outcome [9]	Potency [10]	fluorescence, relative to Rose Bengal [6]	fluorescence, % of fluorescein control [7]	fluorescence, % of triamterene [8]	fluorescence, % of fluorescent control [9]
COc1cc(OC)nc(Oc2cccc(Oc3nc(OC)cc(OC)n3)c2C(=O)O)n1	inactive	inactive	inactive	inactive	inactive	inactive	inactive	inactive	inactive					
O=NN1CCCCC1	inactive	inactive	inactive	inactive	inactive	inactive		inactive	inactive	inactive				
O=[N+]([O-])c1ccc2c3c(cccc13)CC2	inactive	inactive	inactive	inactive	inactive			inactive	inactive	24.3 µM (active)				
C=C(C)CN(CC)c1c([N+](=O)[O-])cc(C(F)(F)F)cc1[N+](=O)[O-]	inactive	inactive	inactive	inactive	inactive		inactive	inactive	inactive	30.6 µM (active)				
CCN(Cc1ccc(Cl)nc1)/C(=C/[N+](=O)[O-])NC	inactive	inactive	inactive	inactive	inactive			inactive	inactive	inactive				
CC(N)=S	inactive	inactive	inactive	inactive	inactive	inactive		inactive	inactive	inactive				
COc1cc2c(cc1OC)[C@@]13CCN4CC5=CCO[C@H]6CC(=O)N2[C@H]1[C@H]6[C@H]5C[C@H]43	inactive	inactive	inactive	inactive	inactive	inactive	inactive	inactive	inactive					
CC(Cl)(Cl)[N+](=O)[O-]	inactive	inactive	inactive	inactive	inactive		inactive	inactive	inactive	inactive				
CCC(=O)c1ccccc1	inactive	inactive	inactive	inactive	inactive	inactive	inactive	inactive	inactive					
CNC(=O)O/N=C(\C)SC	inactive	inactive	inactive	inactive	inactive	inactive	inactive	inactive	inactive					
CCOC(=O)CP(=O)(OCC)OCC	inactive	inactive	inactive	inactive	inactive	inactive	inactive	inactive	inactive					
CN(N=O)C(N)=O	inactive	inactive	inactive	inactive	inactive	inactive	inactive	inactive	inactive					
CCC1(c2ccccc2)C(=O)N=C(O)NC1=O (centres undefined)	inactive	inactive	inactive	inactive	inactive			inactive	inactive	inactive				
CNC(=O)Oc1ccc(N(C)C)c(C)c1	inactive	inactive	inactive	inactive	inactive	inactive	inactive	inactive	inactive					
CCN(CC)C(=O)[C@@H]1C=C2c3cccc4[nH]cc(c34)C[C@H]2N(C)C1	inactive	inactive	inactive	inactive	inactive			inactive	inactive	8.98 µM (active) and 6.68 µM (active)				
CCCCC(=O)Cl	inactive	inactive	inactive	inactive	inactive		inactive	inactive	inactive	inactive				
Cc1nnc2n1-c1sc(CCC(=O)N3CCOCC3)cc1C(c1ccccc1Cl)=NC2	inactive	inactive	inactive	inactive	inactive	inactive	inactive	inactive	inactive					
Clc1cccc(N2CCNCC2)c1	inactive	inactive	inactive	inactive	inactive	inactive	inactive	inactive	inactive					
O=C(CCN1CC1)OCC(CO)(COC(=O)CCN1CC1)COC(=O)CCN1CC1	inactive	inactive	inactive	inactive	inactive	inactive	inactive	inactive	inactive					

Compound	Potency [1]	Potency [2]	Potency [3]	Potency [4]	Potency [5]	outcome [6]	outcome [7]	outcome [8]	outcome [9]	Potency [10]	fluorescence, relative to Rose Bengal [6]	fluorescence, % of fluorescein control [7]	fluorescence, % of triamterene [8]	fluorescence, % of fluorescent control [9]
CCC/C(=N\OCC)C1=C(O)CC(CC(C)SCC)CC1=O (centres undefined)	inactive	inactive	inactive	inactive	inactive	inactive		inactive	inactive	inactive				
COc1cc(OC)nc(Sc2cccc(Cl)c2C(=O)O)n1	inactive	inactive	inactive	inactive	inactive	inactive		inactive	inactive	inactive				
CC(C)[N+](=O)[O-]	inactive	inactive	inactive	inactive		inactive	inactive	inactive	inactive					
CC(C)(C)C(=O)C(Oc1ccc(Cl)cc1)n1cncn1 (centres undefined)	inactive	inactive	inactive	inactive			inactive	inactive	inactive					
C[C@H]1CCC[C@H](O)CCCCCc2cc(O)cc(O)c2C(=O)O1	inactive	inactive	inactive		26.6 µM (active)	inactive	inactive	inactive	inactive	9.44 µM (active) and 6.91 µM (active)				
N#Cc1ccncc1	inactive	inactive	inactive	inactive	inactive	inactive	inactive	inactive	inactive					
COc1ccc(C(=O)N2CCCC2=O)cc1	inactive	inactive	inactive	inactive			inactive	inactive	inactive					
C=C(C)[C@@H]1CC=C(C=O)CC1	inactive	inactive	inactive	inactive	inactive		inactive	inactive	inactive					
CCCCOC(=O)[C@@H](C)Oc1ccc(Oc2ccc(C#N)cc2F)cc1	inactive	inactive	inactive	inactive		inactive	inactive	inactive	inactive					
BrCCCCCCBr	inactive	inactive		inactive	inactive	inactive	inactive	inactive	inactive	inactive				
CCOP(=S)(OCC)Oc1cc(-c2ccccc2)on1	inactive	inactive	inactive	inactive				inactive	inactive					
COP(N)(=S)Oc1ccccc1C(=O)OC(C)C (centres undefined)	inactive	inactive	inactive	inactive	inactive		inactive	inactive	inactive					
COc1ccc2c(c1OC)CN1CCc3cc4c(cc3C1C2)OCO4 (centres undefined)	inactive	inactive	inactive	inactive	inactive						0.552% [at 18.6 µM]	-0.0763% [at 18.6 µM]	-0.105% [at 18.6 µM]	-0.125% [at 18.6 µM]
CC(CC(C#N)(c1ccccc1)c1ccccc1)N(C)C (centres undefined)	inactive	inactive	inactive	inactive	inactive	inactive		inactive	inactive					
CCS(=O)(=O)CCSP(=O)(OC)OC	inactive	inactive	inactive	inactive	inactive	inactive		inactive	inactive					
CC(COc1ccc(Oc2ccccc2)cc1)Oc1ccccn1 (centres undefined)	inactive	inactive	inactive	inactive		inactive	inactive	inactive	inactive					
CSc1ccc(C(=O)C(C)(C)N2CCOCC2)cc1	inactive	inactive	inactive	inactive	inactive	inactive		inactive	inactive					
CNNC	inactive	inactive	inactive	inactive	inactive	inactive	inactive	inactive	inactive					
OCCSCSCCO	inactive	inactive		inactive	inactive	inactive	inactive	inactive	inactive	inactive				

Compound	Potency [1]	Potency [2]	Potency [3]	Potency [4]	Potency [5]	outcome [6]	outcome [7]	outcome [8]	outcome [9]	Potency [10]	fluorescence, relative to Rose Bengal [6]	fluorescence, % of fluorescein control [7]	fluorescence, % of triamterene [8]	fluorescence, % of fluorescent control [9]
CCN(CC)c1nc(C)cc(OP(=S)(OC)OC)n1	inactive	inactive	inactive	inactive		inactive	inactive	inactive	inactive					
CCCCOC(=O)c1ccccc1C(=O)O	inactive	inactive	inactive		inactive		inactive	inactive	inactive					
N#CC(Cl)(Cl)Cl	inactive	inactive	inactive	inactive	inactive	inactive		inactive	inactive					
C#C[C@]1(O)C=C[C@H]2[C@@H]3CCC4=CC(=O)CC[C@@H]4[C@H]3CC[C@@]21CC	inactive	inactive	inactive	inactive	inactive		inactive	inactive	inactive					
ClC(Cl)C(Cl)Cl	inactive	inactive	inactive	inactive	inactive	inactive		inactive	inactive					
CC(=O)CCc1ccc2c(c1)OCO2	inactive	inactive		inactive	inactive	inactive	inactive	inactive	inactive	inactive				
Cc1cnc[nH]1	inactive	inactive	inactive	inactive	inactive		inactive	inactive	inactive					
c1cc2c(c(N3CCNCC3)c1)OCCO2	inactive	inactive	inactive	inactive	inactive	inactive	inactive	inactive	inactive					
O=NN1CCN(N=O)CC1	inactive	inactive	inactive	inactive	inactive		inactive	inactive	inactive					
C=CC1CC=CCC1 (centres undefined)	inactive	inactive	inactive	inactive	inactive	inactive	inactive	inactive	inactive					
COc1cccc2c1cc([N+](=O)[O-])c1c(C(=O)O)cc3c(c12)OCO3	2.43 µM (active)	inactive	inactive		inactive	inactive		inactive	inactive	48.6 µM (active)				
Cc1cccc(C#N)c1	inactive	inactive	inactive	inactive	inactive	inactive	inactive	inactive	inactive					
O=C(Oc1ccc(Br)cc1)N1CCN2CCC1CC2	inactive	inactive	inactive	inactive	inactive		inactive	inactive	inactive					
CC(C)CP(=S)(S)CC(C)C	inactive	inactive	inactive	inactive	inactive	inactive		inactive	inactive					
CCC1(c2ccccc2)C(=O)NC(=O)NC1=O	inactive	inactive	inactive	inactive	inactive	inactive		inactive	inactive					
N#CCCC#N	inactive	inactive	inactive	inactive		inactive	inactive	inactive	inactive					
N#CCBr	inactive	inactive	inactive	inactive	inactive	inactive	inactive	inactive	inactive					
CCOC(=O)N(C)C(=O)CSP(=S)(OCC)OCC	inactive	inactive	inactive	inactive	inactive		inactive	inactive	inactive					
CN1CCN(C(=O)O[C@H]2c3nccnc3C(=O)N2c2ccc(Cl)cn2)CC1	inactive	inactive		inactive	inactive	inactive	inactive	inactive	inactive					
